Out of some 69,000 compounds screened, about 8,600 (12%) showed an effect of 50% or more. Only a selection was taken, and strong results are over-represented in it overall.
test system: Plasmodium berghei; experiment: Screen against P. berghei liver stage (PbLuc), transformed with Luciferase, at 10uM; format: functional, HepG2; details: tested at 10 uM

Structure (SMILES) | INHIBITION [%]
Cn1ccnc1CN1CCCN(C(=O)COCC2CC2)CC1 | 13.3
Cc1cccc(NC2CCN(C(=O)Nc3cn[nH]c3)CC2)n1 | 28.8
Cc1cc(CNCC2Cn3nnc(C)c3CO2)oc1C (centres undefined) | 60
CCOCCNC(=O)c1cccnc1N1CCCC1c1ccccn1 (centres undefined) | -31
CCn1nnc2c1C(COCCN(C)C)CN(S(=O)(=O)CC)C2 (centres undefined) | 52.6
CS(=O)(=O)N1CCC(c2nc3ccc(-c4cccc(F)c4)cn3n2)CC1 | 58.3
CCn1ncc2c1CCCC2NCC1=Cc2ccccc2OC1 (centres undefined) | 63.9
CCS(=O)(=O)N1C[C@H]2CN(Cc3cccc(F)c3)C(=O)[C@H]2C1 | 3.58
O=C(NC1CCN(c2ncccn2)CC1)c1sccc1C1CC1 | 39.7
COCCCS(=O)(=O)N1CCN(C(C)(C)CO)CC1 | 27.65
CN(C)Cc1cc(C2CCCCN2S(=O)(=O)Cc2ccccc2)nn1C (centres undefined) | 8.12
O=C(CCc1c(F)cccc1F)NS(=O)(=O)c1ccc2c(c1)OCCO2 | 0.914
Cn1ccc2c(C(=O)NCCCN3CCOCC3)cccc21 | 22.2
CCN(C)c1ncnc2c1CCN(C(=O)c1cnccn1)CC2 | -66
CC(C)n1ccc(-c2cc(C(=O)N3CCN(C)CC3)c3ccccn23)n1 | 16.9
CCN(CC)Cc1ccc(C(=O)NC2CCc3cc(F)ccc32)o1 (centres undefined) | 9.91
Clc1ccc(OCCNCCn2cccn2)cc1 | 9.14
CCOCC1CN(C(=O)c2ccnnc2)Cc2cnn(C)c21 (centres undefined) | -2.35
CCOCC1CN(C(=O)Cc2ccccn2)Cc2cnn(C)c21 (centres undefined) | -45.8
CCCn1ccnc1CN1CC[C@@H](NC(=O)c2cccnc2)[C@H](O)C1 | 12.9
Cc1occc1C(=O)N1CCC2(CC1)CN(Cc1nccs1)CCO2 | 30.3
O=C(CN1CCOC1=O)N(Cc1ccccc1)Cc1nccs1 | 22.1
Cc1nc(-c2ccsc2)ccc1C(=O)NC(C)CN1CCOCC1 (centres undefined) | -4.43

Structure (SMILES) | INHIBITION [%]
CC(NC(=O)NCCNc1ncccn1)c1cccs1 (centres undefined) | 56.6
Cc1noc(C)c1-c1cc(CC2CCN(C(=O)c3cc[nH]n3)C2)ncn1 (centres undefined) | 21.9
Cc1noc(C)c1C(=O)N1CCCN(C)c2ccc(Cl)cc21 | 19.7
Cc1ncsc1C(=O)N(C)Cc1ccccc1 | -15.75
CC(C)(O)CCc1cccc(C(=O)NCCC2=CSC3=NCCCN23)c1 | 31.2
O=C(CCN1CCc2ccccc21)N1C[C@@H](O)[C@H](N2CCCC2)C1 | 56.8
O=C1CC(c2ccc(O)cc2)c2c(c(C(=O)O)cn2-c2ccccc2)N1 (centres undefined) | 25.2
Cc1nc(N2CCC(C(O)c3nccn3C)CC2)c2nc(C)oc2n1 (centres undefined) | 42.1
CC(=O)NCC1CCN(C(=O)NCCc2ccc(Cl)s2)CC1 | 13.3
c1cn(CCc2c[nH]cn2)c(-c2cc(CN3CCCC3)cs2)n1 | 60
CC(C)(CN1CCC(Cc2cccc(C(=O)O)c2)C1)N1CCOCC1 (centres undefined) | 1.71
CC(NCc1c(C(C)C)nn(C)c1N1CCOCC1)C(=O)N(C)C (centres undefined) | 19.45
O=C(NCC1CC1)C1CN(c2ncccn2)Cc2ccnn2C1 (centres undefined) | 31.2
CCn1cnc(NC(=O)N2CCC(c3ccc(Cl)cc3)C2)n1 (centres undefined) | 58.2
O=C([C@@H]1C[C@@H]2CCN(C3CCOCC3)C[C@@H]2O1)N1CCCC1 | -24.1
N#CCCCS(=O)(=O)NC1(c2ccc(F)cc2)CC1 | 26.4
O=C1CC[C@H]2[C@H](CCN2C(=O)N2CCCC2)N1Cc1ccncc1 | 41.2
CC(C)CCN(C)Cc1nc2c(cnn2C)c(=O)[nH]1 | -21.05
COCC(=O)N1C[C@@H](OCc2cccnc2)[C@H]2OCCC[C@@H]21 | 26.5
Cn1cnc(S(=O)(=O)NCCN2CCCCCC2)c1Cl | 31.2
COc1cccc(C2CCCN2C(=O)CC2=CSC3=NCCCN23)c1 (centres undefined) | -11.6
Fc1cccc(C(NCc2ncc[nH]2)c2ccccc2)c1 (centres undefined) | 78.2
CN(Cc1cc[nH]n1)C(=O)c1cn(Cc2ccccc2Cl)nn1 | 39.4

Structure (SMILES) | INHIBITION [%]
COc1ccc2cccc(CC(=O)NCCCc3n[nH]c(C)n3)c2c1 | -6.97
CN(C)CC1CN(C(=O)NCc2ccccc2)Cc2nccn2C1 (centres undefined) | 13.5
Cn1cnnc1C1CCN(C(=O)c2cc(-c3ccccc3)on2)CC1 | 51
Cc1ccccc1CNC(=O)c1ccccc1-n1cnc(CN)c1 | 33.7
CCOc1ccc(Cl)c(C(=O)N2CCN(C(=O)OC)CC2)n1 | -6.44
CS(=O)(=O)N1C[C@H]2CCCN(Cc3cccs3)[C@H]2C1 | 24.6
COc1cccc(CN2CCCC3(CCN(C(=O)N4CCCC4)C3)C2)c1 (centres undefined) | 8.74
Cc1cc(N2CCC(N(C)Cc3cc(=O)c(O)co3)CC2)nc(C)n1 | 28.7
c1ccc2c(c1)CCN(c1nc(N3CCOCC3)c3nn[nH]c3n1)C2 | 54
CC(C)CN(C(=O)Nc1cccnc1)C1CC1 | -18.5
O=C(Cn1ccc2ccc(Cl)cc21)/N=c1\[nH]nc(C2CCCO2)s1 (centres undefined) | 39.7
c1cn(-c2cncc(C3CCNCC3)n2)cn1 | -64.7
CN(Cc1nccn1C)C1CCN(CCc2ccccn2)CC1 | -3.2
[O-][S+](Cc1c(F)cccc1Cl)Cc1nnnn1C1CC1 (centres undefined) | 19.8
COC(=O)CCCn1ccnc1-c1ccc(OC)c(F)c1F | 43.9
O=C(Nc1ccccc1OCCc1ccccn1)N1CCOCC(O)C1 (centres undefined) | 12.3
CS(=O)(=O)CCS(=O)(=O)Cc1cc(Cl)c2c(c1)OCCCO2 | 25.5
O=C(NC1COC2(CCN(Cc3ccccn3)CC2)C1)c1ccccn1 (centres undefined) | -8.69
Cc1ccc(C2COCCN2C(=O)c2ccc(C#N)cc2)o1 (centres undefined) | 32
Cc1nc(C)n(CC2CCCN(Cc3noc(C)n3)C2)n1 (centres undefined) | 56.6
CC(C)CN1CCN(C(=O)c2[nH]nnc2Nc2ccccc2F)CC1 | 64
CN(C)S(=O)(=O)N1CCC[C@]2(C[C@@H](Oc3ncccc3F)CO2)C1 | 20.6
Nc1nc(O)cc(N2CCC(c3cc(Cc4ccccc4)n[nH]3)CC2)n1 | 47
